# Assay outcomes deposited in PubChem BioAssay by National Center for Advancing Translational Sciences (NCATS).
# This is a sample that favours compounds with a hit; in the whole collection about 1.2% have one here.
# ERG-DNA inh: ERG Ets/DNA interaction inhibition; fluorescence polarization, His-ERG Ets domain / labelled DNA; Potency, µM (highest dose often 76.9 µM), usual class: inhibitors; 370,000 compounds, 0.028% hits; active means well fitted inhibition curve with a large enough effect in the polarisation, with a control signal flat; inconclusive means small, poorly fitted or top-dose-only effect, or effect the other way, or a change in a side signal; inactive means no such curve, though single readings can be large or run the other way; the % refers to the polarisation;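 further: polarization taken with two DNA probes labelled with fluorescein and Texas red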
#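 His-tagged ERG Ets domain (1 uM in the protein solution; 300mM KCl, 50mM Tris-HCl, 1mM EDTA, 1mM DTT, pH 7.5) received compound, then a probe mix of 5 nM fluorescein-DNA and 100nM Texas-615-DNA. Fluorescence polarization was read for both dyes.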
# B2AR arrestin: agonists driving beta-arrestin recruitment to human beta2-adrenergic receptor; P07550; Potency, µM (titrated, usually from 46.1 µM), hits mostly activators; AID 492947; beta-arrestin recruitment to beta2AR, cell-based reporter; 330,000 compounds, 0.02% hits; further: nearly all actives have a fitted effect of over 65% in size
# Target sequence (P07550 whole entry, looked up): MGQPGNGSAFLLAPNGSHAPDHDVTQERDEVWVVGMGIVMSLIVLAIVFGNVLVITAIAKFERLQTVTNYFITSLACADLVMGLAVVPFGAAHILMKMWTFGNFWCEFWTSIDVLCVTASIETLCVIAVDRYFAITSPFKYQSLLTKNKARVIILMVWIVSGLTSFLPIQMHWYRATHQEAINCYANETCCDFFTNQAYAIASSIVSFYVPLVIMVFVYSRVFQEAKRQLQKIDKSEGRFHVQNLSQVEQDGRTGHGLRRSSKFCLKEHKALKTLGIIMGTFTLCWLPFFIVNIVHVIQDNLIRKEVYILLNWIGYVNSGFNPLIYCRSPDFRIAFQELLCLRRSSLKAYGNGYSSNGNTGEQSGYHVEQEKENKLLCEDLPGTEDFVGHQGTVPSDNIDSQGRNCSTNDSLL
# Mito fusion yeast: mitochondrial division inhibition or fusion activation | S. cerevisiae fusion-defective mutant growth rescue, CellTiterGlo 48 h | 320,000 compounds, 0.23% hits | AID 485298 | Potency, µM (titrated, usually from 46.1 µM), most hits filed as activators; further: nearly all actives have a fitted effect of over 45% in size
#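 Temperature-sensitive fusion-defective S. cerevisiae (e.g. fzo1-1, mgm1-5) were grown with compound in YPEG medium (3% ethanol, 3% glycerol) for 48 hours at 37C. Growth rescue was measured as viability by CellTiterGlo luminescence after 10 minutes at ambient.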
# BRCA1 expr act: increases BRCA1 expression; MCF7-BRCA1-FFLuc reporter, luminescence, 48 h; response scale: scaled: vehicle 0%, 10 µM genistein 100%; Potency, µM (highest dose often 46.1 µM), usual class: activators; 380,000 compounds, 1.1% hits; further: nearly all actives have a fitted effect of over 80% in size
#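 First, MCF7-BRCA1-FFLuc cells (2000/well) attach for 2 h; next, compounds are pin-added and incubated 48 h at 37 °C; finally, luciferase reagent is added and luminescence read after 15 min.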
# A number is an active result; . = inactive; ? = inconclusive; / = not tested or not shown. Unless noted, the call rests on the fitted dose curve; in most records, active means well fitted curve in the direction sought with a large enough effect; inconclusive means small, poorly fitted or top-dose-only effect, or another doubt; inactive means no such curve, though single readings can be large; an effect the other way counts as inactive or inconclusive.
SMILES,ERG-DNA inh,B2AR arrestin,Mito fusion yeast,BRCA1 expr act
CC1CCC/C(=N\NC(=O)Nc2ccccc2)C1 (stereo not drawn),.,.,.,.
CCc1cccc(NC(=O)COC(=O)c2ccccc2OCc2ccccc2Br)c1,/,/,/,.
CCn1cnc2cc(NCc3cccs3)ccc21,.,.,.,14µM
Cc1ccc(CN2CCCn3nc(C(=O)NCc4ccc(N(C)C)cc4)cc3C2=O)cc1,.,/,/,/
CCOC(=O)C1(Cc2cccc(OC)c2)CCCN(C(=O)CCN2CCCO2)C1 (stereo not drawn),.,.,.,4µM
O=C(N=C1c2ccccc2CN1c1ccc(F)c(Cl)c1)c1cccnc1Cl,/,.,.,/
CCCN(C)CCCOc1cc2nc(N3CCCN(C)CC3)nc(NC3CCN(C)CC3)c2cc1OC,/,/,/,.
COc1cc(N(C)C)c(OC)cc1C=C1C=CC=C1,/,/,/,.
O=C(NC1CCCCCCC1)c1cc(F)c(F)cc1Cl,.,.,.,1.8µM
CCCn1c(C)cc(C(=O)CN2C(=O)NC3(CCCCCC3)C2=O)c1C,/,/,/,.
O=C(N/N=C/c1c[nH]c2ccccc12)c1cccs1,.,.,.,.
Fc1ccc(Nc2ccc(-c3ccc(F)cc3)nn2)cc1,.,.,.,5.6µM
Cc1ccc(SCC(=O)c2ccc[nH]2)cc1,.,.,.,3.2µM
O=C(N/N=C/c1ccc(Br)s1)c1cccs1,.,.,.,.
C(=NOCc1ccccc1)c1ccccn1,/,/,/,10µM
Fc1ccc(-c2ccc(Nc3cccc(F)c3)nn2)cc1,.,.,.,?
Cc1cccc(NC(=O)CCn2cnnn2)c1C,.,/,/,.
COc1ccc(CN(C)CC(=O)Nc2cc3oc4ccccc4c3cc2OC)c(OC)c1,/,.,?,.
Nc1nc(SCC(=O)Nc2ccc(OCc3ccccc3)cc2)n[nH]1,.,.,.,10µM
C/C(=N\NC(=O)c1nnn(-c2nonc2N)c1C(C)C)c1cc(C)sc1C,.,.,31.6µM,.
Cc1ccc(NC(=O)NC2CCCCCCC2)cc1,.,.,.,?
COc1ccccc1CCNC(=O)c1nc(-c2cccs2)no1,.,.,.,3.98µM
COc1ccc(CCC(=O)NC2CC(=O)N(c3ccc(OC)cc3)C2)cc1 (stereo not drawn),.,/,/,/
CC(C)N(Cc1ccccc1)S(=O)(=O)c1ccc(N2CCCCS2(=O)=O)cc1,.,/,/,/
O=C(OCC(=O)N1CCN(c2ccccc2)CC1)c1cccc([N+](=O)[O-])c1,?,.,.,.
SMILES,ERG-DNA inh,B2AR arrestin,Mito fusion yeast,BRCA1 expr act
Cc1ccc(C(=O)NCCc2c[nH]c3ccccc23)s1,.,.,.,3.16µM
Cc1ccc(NC(=O)Cc2ccc(-c3ccccc3)cc2)nc1,.,.,.,.
C=CCNc1nc(Nc2ccccc2F)nc(OCC)n1,.,.,.,10µM
NC(=O)C1CCN(c2nc(-c3ccc(Br)cc3)cs2)CC1,.,.,.,1.8µM
CCc1ccc(S(=O)(=O)Nc2cccc(-c3ccc(N4CCOCC4)nn3)c2)cc1,.,/,/,/
COc1ccc(-c2nnc(-c3ccc(F)cc3)o2)cc1,.,.,.,?
Cc1cc(C)c2c(n1)SCCN2C(=O)Nc1ccc(C(=O)Nc2cc(Cl)ccc2C)cc1,.,/,/,/
CC(=O)NCc1cc(-c2ccc(Cl)cc2)no1,.,.,.,.
COc1ccc(C(=O)NCCn2cc(SCC(=O)Nc3nnc(C)s3)c3ccccc32)cc1,.,/,/,13µM
CC(=O)NC(Cc1c[nH]c2ccccc12)C(=O)OCC(=O)Nc1ccc2c(c1)OCO2 (stereo not drawn),.,.,.,.
COc1cc(Cl)ccc1OCc1cc(C(=O)N(C)C2CCOC2)no1 (stereo not drawn),.,.,.,12.6µM
Cn1c(SCC(=O)c2ccccc2)nnc1-c1cccs1,.,.,.,10µM
CCc1ccc(NC(=S)N2CCN(C)CC2)cc1,.,.,.,11µM
Cc1ccc(Nc2nc(N)nc(CSC(=S)N3CCOCC3)n2)cc1,.,.,.,5µM
Clc1ccc(-c2cn3cccnc3n2)cc1,.,.,.,?
O=C(OCC(=O)N1CCCC1)c1ccccc1O,.,.,.,20µM
Cc1ccc(C)c(CNC(=O)Nc2ccccc2)c1,.,.,.,7.1µM
CCOC(=O)c1c(-c2ccc(C)cc2)csc1NC(=O)CCN1CCOCC1,.,.,12.6µM,.
COc1ccc(-c2nnc(-c3ccc(C)cc3)o2)cc1,.,.,.,2.82µM
COC(=O)c1cccc(NC(=O)CCc2ccccc2)c1,.,.,.,7.9µM
O=C(NCc1ccc(F)cc1)c1ccc(CSc2nc3ccncc3n2Cc2ccc(F)cc2)cc1,.,/,/,/
CCN1CCN(C(=O)c2cc3ccc(OC)cc3[nH]2)CC1,.,.,.,11µM
O=C(Nc1nnc(Cc2ccccc2)s1)c1cccs1,.,.,.,?
Cc1ccc(Nc2nc(C)cs2)cc1,.,.,.,2.5µM
COc1cccc(NC(=O)Nc2ccc3c(c2)nnn3C)c1,.,.,.,7.94µM
SMILES,ERG-DNA inh,B2AR arrestin,Mito fusion yeast,BRCA1 expr act
COc1ccc2[nH]c(-c3ccccc3)cc2c1,?,.,.,3.5µM
CN1CCC/C1=C/C=C1\SC(=S)NC1=O,/,.,.,10µM
O=C(NCCc1c[nH]c2ccccc12)c1ccccc1,.,.,.,12.6µM
CCOc1ccc(/C=C2\CCC(C3CCCC3)C2=O)cc1 (stereo not drawn),.,.,.,3.98µM
CCOc1ccc(OCc2cccc(C(=O)N3CCOCC3)c2)cc1,.,.,.,.
COc1cccc(NC(=O)CC(=O)c2ccc([N+](=O)[O-])cc2)c1,.,.,.,11µM
Cc1ccc(C)c(CSc2nnc(-c3ccccn3)n2N)c1,.,.,.,.
COc1cc(C)ccc1OCc1cc(C(=O)N(Cc2c(C)nn(C)c2C)C2CC2)no1,.,.,.,12.6µM
CCCn1cnc2cc(NCc3cccc(OC)c3)ccc21,.,.,.,5µM
COc1ccc(C2c3c(oc4ccc(F)cc4c3=O)C(=O)N2Cc2ccc3c(c2)OCO3)cc1 (stereo not drawn),.,/,/,/
CN1CCN(CCOc2ccc(-c3ccccc3)cc2)CC1,.,.,.,7.9µM
O=C(Nc1ccc([N+](=O)[O-])cc1Cl)c1cc(Cl)cc(Cl)c1O,/,/,/,.
COc1ccc(-c2c(C)nn(-c3ccccc3)c2N)cc1,.,.,.,11µM
O=C(COCc1cc(-c2ccc(F)cc2)on1)Nc1cccc(Cl)c1Cl,.,/,/,/
C=CCn1c(SCC(C)=O)nc2scc(-c3ccc(C)o3)c2c1=O,.,.,.,13µM
Cc1ccccc1C(=O)Nc1nc(-c2ccc(Br)cc2)ns1,.,/,/,/
Cc1cc(-c2ccc(F)cc2)nc2cc(C(N)=O)nn12,.,.,.,.
COc1ccc(SCCc2nnc(-c3ccccc3)o2)cc1,.,.,.,.
C/C(=N\NC(=O)c1sccc1C)c1ccncc1,.,.,.,?
COc1cc(C2Nc3ccccc3-c3nnc(SCc4ccc(C)cc4)nc3O2)cc(OC)c1O (stereo not drawn),.,/,/,/
